CRFR2-BP ag = CRF-BP/CRF-R2 complex agonism | 0.46% of 350,000 active | HEK293 CRF-R2/CRF-BP, calcium dye fluorescence (FLIPR); percent of saturating CRF peptide response | activation, % at 13.2 µM;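 active means activation of at least 50%, plus an integration ratio under a set limit after plate pattern correction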;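 further: plate controls were neutral control wells without compound for no effect and CRF at EC100 for full effect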
TMEM16A inh = inhibitors of mouse TMEM16A calcium-activated chloride channel | Q8BHY3 | HEK293 TMEM16A/YFP iodide influx fluorescence, ionomycin | normalized B-score (activity score, 25-100; higher = stronger inhibition) at 10 µM | 1.2% of 310,000 active;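 active means ratio plate-corrected score three or more library SD toward inhibition, starting fluorescence score within five deviations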;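 further: score derived from kinetic fluorescence span divided by baseline fluorescence per well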
NR3A LBD binder = modulators (binders) of human NR3A ligand-binding domain; NR3A LBD differential scanning fluorimetry, Tm shift; 0% = protein alone, 100% = glycine-bound protein; Tm shift relative to glycine control, % at 25 µM; 2.5% of 340,000 active;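 active means melting temperature shift of at least 10% of the positive control shift, at one fixed dose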
MPTP inh = permeability transition pore inhibition | 1.4% of 360,000 active | isolated mouse mitochondria, Ca2+ swelling absorbance, 30 min | inhibition, % at 10 µM;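 active means inhibition of 50% or more, scaled per plate between neutral and stimulator controls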;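 further: 0% = DMSO wells given calcium and 100% = 1 mM EGTA wells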
CRFR2-BP antag = antagonists of CRF-binding protein/CRF-R2 receptor complex; HEK293 CRF-R2/CRF-BP, CRF-induced calcium fluorescence; inhibition, % at 11.8 µM; 0.59% of 350,000 active; AID 588475;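 active means inhibition of the ligand-induced calcium signal above about 50% at the single tested concentration, limit read from the data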
TMEM16A act = mouse TMEM16A channel activation, primary screen; B-score at 10 µM; 0.3% of 340,000 active; HEK293 TMEM16A/YFP-H148Q/I152L, iodide quench fluorescence; stronger effect = lower value;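 active means fluorescence-ratio B-score plate-corrected deviation score at least 3 library SD below zero, with starting fluorescence score within 5 deviations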;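 further: channel opened by trigger with iodide after compound preincubation; score built on the fluorescence ratio of max minus min over baseline; more negative score means more quench and so TMEM16A activation or potentiation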
An asterisk follows results filed as active; i = inactive; · = no result shown; ! = a repeat was not active. This is a sample that favours compounds with a hit; in the whole collection about 5.1% have one here.

SMILES	CRFR2-BP ag	TMEM16A inh	NR3A LBD binder	MPTP inh	CRFR2-BP antag	TMEM16A act
Cc1nc2ccccn2c1CN(C)C(=O)C1CCC(=O)N(Cc2cccc(F)c2)C1 (stereo not drawn)	1	i	2	-3	-13	i
Cc1cccc(C(=O)OCC(=O)NC(=O)NCc2ccccc2)c1	1	·	0	0	4	i
O=[N+]([O-])c1cc(C(F)(F)F)ccc1NCCc1c[nH]c2ccccc12	1	i	29*	11	9	i
COc1cc(NC(=O)CSc2nc3ccccc3n2-c2ccccc2)c(C)cc1[N+](=O)[O-]	-2	i	-3	2	55*	i
Cc1c(OCC(=O)NCC(O)c2ccccc2)ccc2c(-c3ccccc3)cc(=O)oc12 (stereo not drawn)	1	i	-7	0	-2	i
Nc1nc2c(ncn2[C@@H]2O[C@H](CNCc3ccccc3)[C@@H](O)[C@H]2O)c(=O)[nH]1	·	·	·	0	·	·
COc1ccc(Oc2ccc(N/C=C3/CCCC3=O)cc2)cc1	-3	i	17*	2	20	i
CCc1nnc(NC(=S)Nc2ccccc2)s1	-2	i	-11	4	57*	i
CCC(CC)c1nnc(NC(=O)c2c(C)nn(Cc3ccccc3Cl)c2C)s1	4	i	16*	-3	-28	i
CCN(CC)c1ccc(S(=O)(=O)Nc2cc(Cl)ccc2Cl)cc1NC(=S)NC(=O)C1CCCC1	3	i	14*	21	24	i
O=C(CNc1ccc(F)cc1Cl)Nc1cccc(S(=O)(=O)N2CCCCC2)c1	1	·	13*	27	6	i
O=C(O)c1ccc2c(c1)C(=O)/C(=C/c1ccccc1)C2=O	-1	i	26*	-1	11	i
O=C(N/N=C/c1cccc2ccccc12)c1ccncc1	-2	i	-16	4	-2	i
COP(=O)(OC)C(Nc1ccc(C)cc1)c1ccc([N+](=O)[O-])cc1 (stereo not drawn)	2	i	15*	0	18	i
CC(Oc1ccc(Cl)cc1)c1ccnn1S(=O)(=O)c1ccc(Cl)cc1 (stereo not drawn)	1	i	3	2	28	i
C/C(=N/NC(=S)Nc1cccc(C)c1)c1cccc([N+](=O)[O-])c1	1	i	-1	4	-9	i
COc1cccc(C(=O)N2CCC[C@H]2C(=O)N2CCC[C@H]2C(=O)N[C@H](C)c2ccccc2)c1	·	·	·	0	·	·
CCOC(=O)c1sc(-c2ccc(Br)cc2)cc1N	-2	i	16*	2	-12	i
CC(OC(=O)c1ccc(NS(=O)(=O)c2ccc3[nH]c(=O)[nH]c3c2)cc1)C(=O)Nc1ccc(Cl)cc1 (stereo not drawn)	-1	i	15*	1	2	i
COc1cccc(-c2noc(-c3cccnc3)n2)c1	-2	i	1	0	9	i
COc1ccc(NC(=O)CSc2ncnc3c2sc2ccccc23)c(OC)c1	1	i	16*	3	35	i
COc1ccc(CCN(C)S(=O)(=O)c2cn(C)c(=O)n(C)c2=O)cc1OC	-1	·	0	-1	-5	i
CC(=O)Nc1c(I)c(NC(C)=O)c(I)c(C(=O)O)c1I	0	i	13*!	-1	1	i
O=C(Cn1ccc(C(F)(F)F)n1)NNC(=O)c1ccco1	-1	·	293*	0	7	i
Cc1cc2c(cc1C)-n1nnnc1C(N1CCCC1)C(=O)N2 (stereo not drawn)	·	·	·	0	·	·
Cc1ccc(C)c(NC(=O)CN2C(=O)NC(C)(c3ccc4c(c3)OCCO4)C2=O)c1 (stereo not drawn)	1	·	-1	-1	-20	i
Cc1cc(SCC(=O)OC(C)C(=O)N(C)c2ccccc2)nc2ccccc12 (stereo not drawn)	-1	i	1	0	2	i
Cc1cc(F)ccc1S(=O)(=O)Nc1ccccc1C(=O)N1CCCC1	0	·	0	-2	3	i
